# According to PubChem BioAssay (NCATS):
# Experiment: qHTS profiling of the MIPE4 collection as inhibitors of Plasmodium falciparum (DD2) proliferation (AID 743345)
# Conditions: P. falciparum Dd2 in erythrocytes, SYBR Green DNA, 72 h; at 28.5 µM (top of the series) unless noted
# From the text: Plasmodium falciparum is a virulent malarial parasite that kills 1-2 million people worldwide each year. Transmitted by mosquitoes, the sporozoite form of the parasite enters the blood stream to infect hepatocytes, where they become merozoites that infect red blood cells (erythrocytes). Within erythrocytes, merozoites begin a […] cycle of growth and division, after which the parasite is released to infect new red blood cells. Gametocytes, which form within erythrocytes as well, circulate in the bloodstream and are ingested by the mosquito, thereby completing the life cycle. To profile malarial isolates for differential chemical responses and to identify inhibitors of malarial growth, an assay that measures P. falciparum growth and replication within erythrocytes was employed. This assay uses a DNA binding fluorescent dye (SYBR Green) to detect parasite DNA following cell lysis. Because mature erythrocytes lack DNA, only Plasmodium-derived DNA is detected.
# The SYBR Green viability assay was adapted from a method described previously (Plouffe et al., 2008). For screening 3 ul culture medium was dispensed into 1536 well black clear bottom plates (Aurora Biotechnologies) using a Multidrop Combi (Thermo Fisher Scientific Inc.), 23 nL compounds in DMSO were added by a pin tool (Kalypsys), and 5 ul of erythrocytes infected with P. falciparum (0.3% parasitemia, 2.5% hematocrit final concentration) were added. The plates were incubated at 37 C in a humidified incubator in 5% CO2 for 72 h, and 2 ul lysis buffer (20 mM Tris HCl, 10 mM EDTA, 0.16% saponin, 1.6% triton X, 10X SYBR Green I supplied as 10,000X […] by Invitrogen) was added to each well. The plates were mixed for 25 sec with gentle shaking and incubated overnight at room temperature in the dark. The following morning, fluorescence intensity at 485(14) nm excitation and 535(25) nm emission wavelengths was measured on an EnVision (Perkin Elmer) plate reader. Plate reads were normalized relative to the control inhibitor (0.29 uM artemisinin) and vehicle (DMSO) wells present on each plate and then corrected by an algorithm using vehicle-only control plates at the beginning and end of the compound plate stack.
row,Compound,"parasite growth remaining, % of DMSO control (lower = more inhibition)"
1,CC#C[C@]1(O)CC[C@H]2[C@@H]3CCC4=CC(=O)CCC4=C3[C@@H](c3ccc(N(C)C)cc3)C[C@@]21C,45.8%
2,CN1CCC(=C2c3ccccc3C=Cc3ccccc32)CC1,36%
3,CC(C)(C)C(=O)Oc1ccc(S(=O)(=O)Nc2ccccc2C(=O)NCC(=O)O)cc1,92.3%
4,O=C(c1ccc(OCCN2CCCCC2)cc1)c1c(-c2ccc(O)cc2)sc2cc(O)ccc12,32.9%
5,CC(C)NCC(O)COc1ccc(CCOCC2CC2)cc1 (stereo not given),89.8%
6,NC12CC3CC(CC(C3)C1)C2,72%
7,Cc1cn([C@H]2C=C[C@@H](CO)O2)c(=O)[nH]c1=O,112% [at 57.5 µM]
8,Cc1ccc(C(=O)Nc2ccc(S(=O)(=O)O)c3cc(S(=O)(=O)O)cc(S(=O)(=O)O)c23)cc1NC(=O)c1cccc(NC(=O)Nc2cccc(C(=O)Nc3cc(C(=O)Nc4ccc(S(=O)(=O)O)c5cc(S(=O)(=O)O)cc(S(=O)(=O)O)c45)ccc3C)c2)c1,75.7%
9,COc1nc(C)nc(Cl)c1NC1=NCCN1,89.9%
10,NCCc1cnc[nH]1,101%
11,CCOC(=O)C(C)(C)Oc1ccc(Cl)cc1,103%
12,CC[C@@]1(O)C(=O)OCc2c1cc1n(c2=O)Cc2cc3c(CN(C)C)c(O)ccc3nc2-1,16.9%
13,Clc1ccc2c(c1)C(N1CCNCC1)=Nc1ccccc1O2,28.9%
14,COc1ccccc1N1CCN(CC(O)COc2cccc3ccccc23)CC1 (stereo not given),98.8%
15,CC(CCc1ccc(O)cc1)NCCc1ccc(O)c(O)c1 (stereo not given),64.4%
16,O=C(Nc1ccc([N+](=O)[O-])cc1Cl)c1cc(Cl)ccc1O,6.45%
17,OCCN1CCN(CCCN2c3ccccc3Sc3ccc(C(F)(F)F)cc32)CC1,10.5%
18,CN(C)CCOC(c1ccccc1)c1ccccc1,39.2%
19,CC12CC3CC(C)(C1)CC(N)(C3)C2,23.6%
20,CN(C)c1nc(N(C)C)nc(N(C)C)n1,102%

row,Compound,"parasite growth remaining, % of DMSO control (lower = more inhibition)"
1,Cc1ccc(-c2cc(C(F)(F)F)nn2-c2ccc(S(N)(=O)=O)cc2)cc1,64.9%
2,O=C(c1ccc(F)cc1)C1CCN(CCn2c(=O)[nH]c3ccccc3c2=O)CC1,19.2%
3,NS(=O)(=O)c1cc2c(cc1Cl)NCNS2(=O)=O,53.5%
4,COc1cc2nc(N3CCN(C(=O)C4COc5ccccc5O4)CC3)nc(N)c2cc1OC (stereo not given),9.25%
5,Nc1c2c(nc3ccccc13)CCCC2,15.1%
6,CCN1CCCC1CNC(=O)c1cc(S(=O)(=O)CC)c(N)cc1OC (stereo not given),99.9%
7,CN(C)C(=N)N=C(N)N,99.4%
8,COc1ccc2c(c1)c(CC(=O)O)c(C)n2C(=O)c1ccc(Cl)cc1,103%
9,Cc1cnc(C(=O)NCCc2ccc(S(=O)(=O)NC(=O)NC3CCCCC3)cc2)cn1,12.7%
10,O=C1N(c2ccccc2)c2ccccc2C1(Cc1ccncc1)Cc1ccncc1,86.2%
11,COc1cc2nc(N3CCN(C(=O)c4ccco4)CC3)nc(N)c2cc1OC,20.6%
12,CCc1cccc2c3c([nH]c12)C(CC)(CC(=O)O)OCC3 (stereo not given),86%
13,NCCS(=O)(=O)O,102%
14,Cc1cc(C(C)(C)C)c(O)c(C)c1CC1=NCCN1,95.8%
15,CC1(CN2CCC(n3c(=O)[nH]c4ccccc43)CC2)OCc2ccccc2-n2cccc21 (stereo not given),9.37%
16,Cc1ccccc1N1C(=O)c2cc(S(N)(=O)=O)c(Cl)cc2NC1C (stereo not given),51%
17,O=C1Cc2cc(CCN3CCN(c4nsc5ccccc45)CC3)c(Cl)cc2N1,21.2%
18,NCCCCCC(=O)O,91.3%
19,CN(C)CCCN1c2ccccc2CCc2ccc(Cl)cc21,12%
20,COc1ccccc1OCC(O)CN1CCN(CC(=O)Nc2c(C)cccc2C)CC1 (stereo not given),97.5%
